Sm TGR inh: inhibitors of Schistosoma mansoni thioredoxin glutathione reductase; purified TGR, DTNB reduction, TNB absorbance 405 nm; Potency, µM (titrated, usually from 114 µM), for inactives: at the top dose activity change, negative = inhibition, usual class: inhibitors; 3% of 360,000 active; also: potency is read from the fitted curve at half-maximal effect; % is scaled to controls: 0 for no effect and ±100 for the full control effect; nearly all actives have a fitted effect of over 60% in size
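TGR 20 nM + NADPH 100 uM (dispensed conc.), cpd preinc 15 min RT; start with NADPH (500 uM addition) then DTNB (15 mM addition). Kinetic TNB absorbance, 405 nm filter. Four-parameter Hill fit across titration.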
Giardia FBPA inh: Giardia lamblia aldolase inhibition | A8B2U2 | purified Giardia FBPA | Potency, µM (series often up to 59.6 µM), inactives show at the highest dose activity, negative = inhibition, hits mostly inhibitors | 0.71% of 290,000 active | AID 2451; also: potency is read from the fitted curve at half-maximal effect; % is scaled to controls: 0 for no effect and ±100 for the full control effect; nearly all actives have a fitted effect of over 55% in size
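40 nM FBPA preincubated 10 min at RT with compound (up to 57.5 uM final), then substrate plus GAPDH/TPI/NAD/arsenate coupling and diaphorase/resazurin added. Fluorescence read after 20 min at RT, 525/598 nm.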
Shiga toxin inh: blocks Shiga toxin action in Vero cells; Vero cells, Shiga toxin protein synthesis inhibition reporter; inhibition, % at 38.7 µM; 9.2% of 290,000 active; AID 2315; in the data active = inhibition mostly above about 28%, no sharp cut-off; inactive = mostly below about 43%; also: 0% is about no effect
Tb PYK inh: inhibitors of Trypanosoma brucei pyruvate kinase; Q57TT1; TbPYK enzyme, Kinase-Glo Plus ATP luminescence, 45 min; Potency, µM (doses to about 76.8 µM), without a hit: top-dose activity, negative = inhibition, most hits filed as inhibitors; 0.12% of 410,000 active; also: potency is read from the fitted curve at half-maximal effect; % is scaled to controls: 0 for no effect and ±100 for the full control effect; nearly all actives have a fitted effect of over 50% in size
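TbPYK + substrate in 50 mM TEA pH 7.2, 100 mM KCl, 10 mM MgCl2, 0.05% BSA, 0.01% Tween-20; cpd pinned; ADP 130 uM final; 45 min RT; Kinase-Glo Plus 10 min; luminescence endpoint.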
Cycloheximide cs: affects cycloheximide protein synthesis inhibition readout, counter-screen; cell reporter, cycloheximide protein synthesis inhibition counterscreen; max response, %; 12% of 300,000 active; AID 2314; in the data active = max response mostly above about 13%, no sharp cut-off; inactive = mostly below about 14%; also: read at 38.3 µM for the half of the compounds with a filed dose; 0% is about no effect
LmPK inhibitor: LmPK (Leishmania mexicana) enzyme inhibition; purified LmPK, Kinase-Glo ATP luminescence, 1 h; Potency, µM (highest dose often 57.5 µM), for inactives: at the top dose activity change, negative = inhibition, most hits filed as inhibitors; 0.37% of 290,000 active; AID 1721; also: potency is read from the fitted curve at half-maximal effect; % is scaled to controls: 0 for no effect and ±100 for the full control effect
Target sequence (Q27686 whole entry, looked up): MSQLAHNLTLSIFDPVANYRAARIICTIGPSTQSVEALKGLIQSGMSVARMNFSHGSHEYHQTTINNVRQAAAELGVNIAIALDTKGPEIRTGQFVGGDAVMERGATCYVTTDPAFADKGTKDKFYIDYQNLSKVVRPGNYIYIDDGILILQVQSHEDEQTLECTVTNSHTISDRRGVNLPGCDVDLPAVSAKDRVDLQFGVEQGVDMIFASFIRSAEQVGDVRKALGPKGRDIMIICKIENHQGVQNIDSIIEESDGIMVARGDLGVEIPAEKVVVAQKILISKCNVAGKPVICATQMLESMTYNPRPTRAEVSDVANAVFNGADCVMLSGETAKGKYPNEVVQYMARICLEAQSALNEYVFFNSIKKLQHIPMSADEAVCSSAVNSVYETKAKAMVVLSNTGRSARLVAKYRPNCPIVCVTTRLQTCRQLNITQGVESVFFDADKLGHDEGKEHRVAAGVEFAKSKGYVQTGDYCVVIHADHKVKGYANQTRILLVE
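In 50 mM imidazole pH 7.2 with 7 mM MgCl2, LmPK (0.1 nM) turned over PEP (0.5 mM) and ADP (0.1 mM) for 1 h at room temperature. Luciferase read-out of ATP.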
* marks the source's active call; other numbers are inactive results; ? = inconclusive; / = no result shown; + = active, no number; [ ] = remark or other dose. This is one part of a sample in which hits are shown more often than they occur. Unless noted, calls follow the shape of the dose curve; as a rule, active = well fitted curve in the direction sought with a large enough effect; inconclusive = small, poorly fitted or top-dose-only effect, or another doubt; inactive = no such curve, though single readings can be large; an effect the other way counts as inactive or inconclusive.

SMILES	Sm TGR inh	Giardia FBPA inh	Shiga toxin inh	Tb PYK inh	Cycloheximide cs	LmPK inhibitor
Cc1ccc(S(=O)(=O)c2nc(-c3ccccc3)oc2N2CCC(C(N)=O)CC2)cc1	14µM*	-3%	11	3%	-2	8%
CCOC(=O)C1=C(O)/C(=C\c2cccc(OC)c2)N=C1C	1%	0%	23	-6%	-3	-4%
Cc1cc(C(=O)CN2C(=O)NC3(CCCCC3)C2=O)c(C)n1Cc1ccc2c(c1)OCO2	0%	6%	96*	0%	27*	2%
CCSc1ncc(/C=N/Nc2ccccc2)n1C	4%	-4%	55*	?	29*	3%
Cc1ccc(C(=O)c2cn(CC(=O)Nc3ccc4c(c3)OCCO4)c3nc(C)ccc3c2=O)cc1	4%	/	/	1%	/	/
CC(C)CCN1NC2(CCCC(C)C2)NC1=S (stereo not drawn)	8%	1%	25	-10%	8	-4%
Cc1cccc(-n2c(=O)c3ccccc3n(Cc3ccc(F)cc3)c2=O)c1	4%	/	/	-4%	/	/
CC(=O)NCCC(=O)Nc1nc(-c2ccc3ccccc3c2)cs1	3%	2%	52*	-1%	29*	0%
COc1ccc(-c2coc3ccc(OC4OC(COC(C)=O)C(OC(C)=O)C(OC(C)=O)C4OC(C)=O)cc3c2=O)cc1 (stereo not drawn)	/	3%	/	/	/	/
O=[N+]([O-])c1cc(-c2cnc3ccccc3n2)ccc1Oc1ccc(F)cc1	32%	-2%	81*	-3%	53*	1%
CC(=O)N1CCC2(CCCN(c3ccc(-c4ccccc4)cc3)C2)CC1	/	-20%	/	-13%	/	/
O=C(OCC(=O)N1CCCCC1)c1cc2ccccc2cc1O	-3%	-1%	48	-10%	24*	-3%
O=C(Nc1ccc2c(c1)OCO2)c1cc(-c2cccc(O)c2)on1	-31%	-8%	111*	4%	48*	-5%
O=c1[nH]c(O)c(N=Nc2ccc(SC(F)F)cc2)c(=O)[nH]1	4%	2%	36	-4%	20*	-1%
COc1ccc(-c2cnnc(N/N=C/c3ccc(OC)c(OC)c3)n2)cc1	5%	26%	0	-20%	4	3%
COc1ccc(NC(=S)Nc2cccc(C)n2)cc1	-25%	0%	62	4%	19*	2%
CCOC(=O)N1CCN(C(=O)CSCC(=O)N=c2sc3ccccc3n2C)CC1	16µM*	3%	11	-18%	-2	-3%
CCCCC(=O)NCCc1c(Cc2ccccc2)[nH]c2ccccc12	/	-3%	/	/	/	/
CN(C(=O)C=Cc1ccccc1)c1ccccc1	/	/	/	-2%	/	/
COc1ccccc1OCc1nc(C#N)c(N2CCCC2)o1	16%	-1%	49*	0%	27*	2%
CC(C)c1nn2c(=O)cc(COC(=O)c3cccc(NC(=O)CCc4ccccc4)c3)nc2s1	-3%	/	/	-5%	/	/
Cc1c(C(=O)O)oc2c(F)cccc12	-9%	-8%	-3	0%	-1	0%
CCc1nn(-c2ccccc2)c2nc(-c3cccc(OC)c3)c3cc(OC)c(OC)cc3c12	-7%	/	/	4%	/	/
O=C(CO/N=C/c1ccc(OC(F)F)cc1)N1CCc2ccccc21	-4%	2%	17	-5%	1	2%
CCn1ncc(Br)c1C(=O)Nc1ccc2c(c1)OCCO2	-8%	2%	99*	5%	70*	-16%
SMILES	Sm TGR inh	Giardia FBPA inh	Shiga toxin inh	Tb PYK inh	Cycloheximide cs	LmPK inhibitor
COc1ccc(OC)c(N(CC(=O)NCCSCc2ccco2)S(=O)(=O)c2ccccc2)c1	45µM*	/	-1	-6%	-5	-3%
CCOC(=O)Cc1csc(NC(=O)c2csc(C)c2)n1	-16%	12%	35*	-4%	28*	0%
CSc1cccc(NC(=O)c2ccc3c(c2)c(C)c(C)n3Cc2ccc(F)cc2)c1	2%	/	/	1%[15.4 µM]	/	/
NC(=NCc1ccc(Cl)c(Cl)c1)NC(=O)c1nc(Cl)c(N)nc1N	/	-6%	/	/	/	/
COc1ccc(-c2ccc(S(=O)(=O)NCC3CCCO3)cc2)cc1 (stereo not drawn)	1%	3%	-60	-1%	7	2%
CCOc1cc(/C=C(\C#N)C(N)=O)ccc1OS(=O)(=O)c1ccccc1	-12%	-23%	-11	-6%	-1	1%
CC12CCC3C4CCC(=O)C(O)=C4CCC3C1CCC2OC(=O)CCC1CCCC1 (stereo not drawn)	/	/	/	-4%	/	/
CN(C)S(=O)(=O)c1cccc(C(=O)Nc2ccc(Cl)cn2)c1	14%[11.4 µM]	-3%	50*	0%	51*	9%
C[C@H]1COc2cccc(N3CCC[C@H]3CO)c2S(=O)(=O)N1	/	/	/	7%	/	/
CC1=C(C(N)=O)C(c2cccs2)n2ncnc2N1 (stereo not drawn)	-21%	1%	-2	-6%	-3	1%
Cc1ccc(Cn2c(CNS(=O)(=O)c3cccc([N+](=O)[O-])c3)nc3cccnc32)cc1	-2%	/	/	7%	/	/
Cc1cc(=O)[nH]c(N/N=C/c2ccc(-c3ccc([N+](=O)[O-])cc3)o2)n1	-17%	-16%	36	-8%	12*	-3%
CCN1CCN(c2ncc3c(n2)CC(c2ccc(OC)c(OC)c2)CC3=O)CC1 (stereo not drawn)	-5%	1%	-19	-8%	-4	8%
COC(=O)C(CC(=O)c1ccc(Br)cc1)n1nc(C)cc1C (stereo not drawn)	3.5µM*	2%	-7	?	-3	-7%
COc1ccc(NC(=O)C/C(C)=N/NC(=O)c2ccccn2)c(OC)c1	6%	19%	88*	4%	38*	-7%
Cc1cc(C)cc(NS(=O)(=O)c2ccc(NC(=S)Nc3ccccc3)cc2)c1	-13%	-7%	-2	-3%	14*	0%
CCCCN(C)c1nc2c(S(=O)(=O)c3ccc(CC)cc3)nnn2c2ccc(Cl)cc12	6%	/	/	-8%	/	/
CN(C)S(=O)(=O)c1ccc(C(=O)Nc2ccc3ncccc3c2)cc1	0%	-5%	41*	-4%	32*	-2%
Cn1c(=O)c(=O)n(C)c2cc(N3CCCC3)c(NC(=O)c3ccc(C(C)(C)C)cc3)cc21	?	/	/	1%	/	/
CCn1c2ccccc2c2cc(CN3CCN(Cc4cc(OC)ccc4O)CC3)ccc21	-27%	?	25	-12%	8	-7%
O=C1[C@@H]2C(c3cccnc3)=NO[C@@H]2C(=O)N1c1ccc(Br)cc1	3.5µM*	5%	-10	-17%	1	-6%
CNC(=S)N/N=C/c1cn(CCOc2cccc(OC)c2)c2ccccc12	0%	1%	103*	2%	10	2%
N#Cc1c(NC(=O)c2cc([N+](=O)[O-])ccc2N2CCOCC2)sc2c1CCCC2	?	-12%	+	-13%	30*	1%
O=C(COc1ccc2c(c1)OCO2)Nc1ccccc1C(F)(F)F	/	0%	87*	2%	31*	-1%
COc1ccc(C2CC(c3ccc(OC)cc3OC(C)=O)=NN2C(=O)c2ccccc2)cc1 (stereo not drawn)	9%	2%	37	2%	14*	1%
O=C(/C=C/c1ccccc1)NCc1cccnc1	6%	1%	1	2%	3	3%
Cc1cc(C)n(CCc2nc(-c3ccc(C(C)(C)C)cc3)cs2)n1	-4%	-3%	7	5%	0	1%
